# Data reported in the supplement of paper PMC12350171.
# Counter-ions that a name gives are not always drawn. A number with no mark means an inactive call.
# Tests used:
# Settings in all cases: 20 µM
# [1] = test system: Salmonella enterica typhimurium; test: growth AUC normalised to DMSO control (fraction of control); higher = less growth inhibition, active = hit call of the paper
# Outline: (§1)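 After two anaerobic passages, pathogens were added at a starting OD578 of 0.01 to pre-reduced mGAM plates holding compound at 20 μM with 1% DMSO; hemin and NAD were supplemented for Haemophilus parainfluenzae. Sealed with breathable membranes, plates were read at OD578 hourly for 24 h, in three biological replicates. The trapezoidal rule, applied up to the exponential-to-stationary transition, gave the growth-curve AUC, which was normalised to DMSO controls on the same plate.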
# Shigella flexneri = test: as above
# Outline: as §1
# Vibrio cholerae = test: as above
# Outline: as §1
# [2] = test system: Yersinia pseudotuberculosis; test: as above
# Outline: as §1
# P. vulgatus RND KO = test: growth AUC normalised to DMSO control (median) (fraction of control); higher = less growth inhibition, active = hit call of the paper
# Outline: (§2)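 In 96-well plates of mGAM seeded at OD578 0.01, strains that had been passaged twice overnight without oxygen were exposed to approved-drug library compounds at 20 μM with 1% DMSO. Hourly OD578 readings were taken for 24 h in an anaerobic incubator. The trapezoidal-rule area under the curve, with curves truncated at entry into stationary phase, was expressed relative to same-plate vehicle wells as the median of three biological replicates.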
# P. vulgatus WT = test: as above
# Outline: as §2
# [3] = test system: S. enterica typhimurium WT; test: as above
# Outline: as §2
# [4] = test system: S. enterica typhimurium tolC KO; test: as above
# Outline: as §2
# 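For growth AUC normalised to DMSO control (median) in this document: active when median AUC fell below 0.1.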
Compound,growth AUC normalised to DMSO control [1],growth AUC normalised to DMSO control (Shigella flexneri),growth AUC normalised to DMSO control (Vibrio cholerae),growth AUC normalised to DMSO control [2],growth AUC normalised to DMSO control (P. vulgatus RND KO),growth AUC normalised to DMSO control (P. vulgatus WT),growth AUC normalised to DMSO control [3],growth AUC normalised to DMSO control [4]
CCCN[C@H]1CCc2nc(N)sc2C1 [Pramipexole dihydrochloride],0.989,0.972,0.989,0.994,0.988,0.997,0.992,0.999
c1ccc(-c2ccc(C(c3ccccc3)n3ccnc3)cc2)cc1 (configuration not stated) [Bifonazole],1.01,1.04,1,1.02,0.983,1,0.999,0.92
Clc1ccc(COC(Cn2ccnc2)c2ccc(Cl)cc2Cl)cc1 (configuration not stated) [Econazole nitrate],0.977,0.987,0.962,1.01,0.899,0.902,1,0.912
NS(=O)(=O)c1cc2c(cc1C(F)(F)F)NCNS2(=O)=O [Hydroflumethiazide],1.01,1.01,0.998,0.998,1.02,0.986,1.01,1.01
C[C@@H]1CN(c2c(F)c(N)c3c(=O)c(C(=O)O)cn(C4CC4)c3c2F)C[C@H](C)N1 [Sparfloxacin],0.00775 (active),0.047 (active),0.0469 (active),0.0357 (active),0.0205 (active),0.0159 (active),0.0129 (active),0.00501 (active)
Oc1c(Cl)cc(Cl)c(Cl)c1Cc1c(O)c(Cl)cc(Cl)c1Cl [Hexachlorophene],0.941,1.04,0.0587 (active),0.411 (active),0.00764 (active),0.00869 (active),0.972,0.00738 (active)
CCn1cc(C(=O)O)c(=O)c2cnc(N3CCCC3)nc21 [Piromidic acid],0.996,1.04,0.0557 (active),0.983,1.06,1.03,1.02,0.0548 (active)
CCN(CC)CCNC(=O)c1ccc(N)cc1 [Procainamide hydrochloride],0.994,0.99,0.999,1,1.02,1.03,1,1
CN(C)CC/C=C1/c2ccccc2Sc2ccc(Cl)cc21 [Chlorprothixene hydrochloride],0.997,0.988,0.817 (active),0.996,0.904,0.887,0.999,0.912
Cc1cccc(C)c1NC(=O)C1CCCCN1C (configuration not stated) [Mepivacaine hydrochloride],1.01,1.06,1.07,1.02,1.06,1.05,0.99,0.996
NS(=O)(=O)c1cc2c(cc1Cl)NC(C(Cl)Cl)NS2(=O)=O (configuration not stated) [Trichlormethiazide],0.974,1.04,0.957,0.986,0.974,0.982,1.01,0.999
CC(=O)OCC(=O)[C@@]12OC(C)(C)O[C@@H]1C[C@H]1[C@@H]3C[C@H](F)C4=CC(=O)C=C[C@]4(C)[C@@]3(F)[C@@H](O)C[C@@]12C [Fluocinonide],0.994,0.97,0.973,1.12,0.967,0.951,1.01,0.995
N=c1nc(N2CCCCC2)cc(N)n1O [Minoxidil],1,1.03,1.01,0.974,0.992,1.01,0.981,1.01
CN(C)[C@@H]1C(=O)C(C(=O)NCNCCCC[C@H](N)C(=O)O)=C(O)[C@@]2(O)C(=O)C3=C(O)c4c(O)cccc4[C@@](C)(O)[C@H]3C[C@@H]12 [Lymecycline],0.903 (active),0.947,0.448 (active),1.01,0.779,0.835,0.94,0.94
CCOC1O[C@H]([C@@H](COCc2ccccc2)OCc2ccccc2)[C@H](OCc2ccccc2)[C@H]1O (some centres not stated) [Tribenoside],1,1.01,1,0.988,0.946,0.987,1.01,0.959
CC(C)(Oc1ccc(CCNC(=O)c2ccc(Cl)cc2)cc1)C(=O)O [Bezafibrate],0.976,0.959,0.988,0.994,0.976,1,0.998,0.99
O=c1oc2ccccc2c(O)c1Cc1c(O)c2ccccc2oc1=O [Dicumarol],0.986,1,0.891,1,0.877,0.945,1,0.891
CCCNCC(O)COc1ccccc1C(=O)CCc1ccccc1 (configuration not stated) [Propafenone hydrochloride],1,0.994,0.979,0.99,1.03,1.05,0.988,0.948
CC[N+](CC)(CC)CCOc1cccc(OCC[N+](CC)(CC)CC)c1OCC[N+](CC)(CC)CC [Gallamine triethiodide],1,1.02,1.01,1.02,1.02,1.02,1.01,1.01
CCCCCCCCCCCCCCCC[N+](C)(C)CCN(Cc1ccc(OC)cc1)c1ncccn1 [Thonzonium bromide],0.999,0.979,0.944,1.01,0.878,0.883,1,1
Cc1cc(NS(=O)(=O)c2ccc(N)cc2)no1 [Sulfamethoxazole],0.983,0.984,0.993,0.991,0.951,0.979,0.967,0.959
C[N+]1(C)CCC(=C(c2ccccc2)c2ccccc2)CC1 [Diphemanil methylsulfate],0.987,1.01,1.02,1.02,1.03,1.02,0.991,1
CC(=O)OC[C@H]1O[C@@H]([S-])[C@H](OC(C)=O)[C@@H](OC(C)=O)[C@@H]1OC(C)=O.CCP(CC)CC.[Au+] [Auranofin],0.877 (active),1.01,0.67 (active),0.672 (active),0.00406 (active),0.233,0.855,0.862
CC1(C)O[C@@H]2C[C@H]3[C@@H]4CCC5=CC(=O)CC[C@]5(C)[C@@]4(F)[C@@H](O)C[C@]3(C)[C@]2(C(=O)CCl)O1 [Halcinonide],1,1.03,0.99,1,0.993,1,1.02,0.967
CN(C)/N=N/c1[nH]cnc1C(N)=O [Dacarbazine],0.989,0.976,0.994,1,1.04,1.03,0.997,1
"CC(C)NCC(O)c1ccc(O)c(O)c1 (single isomer, unassigned; (+)) [(+) Isoproterenol-(+)-bitartrate salt]",1.02,1.02,1.03,0.913,1.01,1.03,1.01,0.984
Nc1ccc(S(=O)(=O)Nc2nccs2)cc1 [Sulfathiazole],1.02,1,1.01,1.01,0.995,1.01,0.985,0.974
O=C(NC(Cc1cc(=O)[nH]c2ccccc12)C(=O)O)c1ccc(Cl)cc1 (configuration not stated) [Rebamipide],1,1.03,1.03,0.997,1.06,1.09,0.99,0.998
CCc1c(C)[nH]c2c1C(=O)C(CN1CCOCC1)CC2 (configuration not stated) [Molindone hydrochloride],1,1.02,1.04,1.01,1.03,1.05,1.02,1.01
